Marburg entry inh: inhibitors of Marburg virus binding or cell entry; Marburg virus pseudotyped entry inhibition, cell reporter; Potency, µM (doses to about 37.8 µM), actives largely listed as inhibitors; hit rate 1.8% among 300,000; calls by dose curve; tested in HEK293 cells
HCV inh: HCV inhibition; Potency, µM (highest dose often 41.8 µM), hits mostly inhibitors; Huh7.5.1 HCVcc-Cre infection, luciferase reporter, 44 h; hit rate 3.4% among 340,000
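Infectious HCVcc-Cre (~0.5 moi) was added to cells just after compound, with cells seeded 4 h earlier at 1,000 per well. Luciferase activity after 44 h culture reported infection; substrate was incubated 15 min at room temperature before reading.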
FBPA Giardia inh: blocks Giardia fructose-bisphosphate aldolase activity | purified Giardia FBPA | hit rate 0.71% among 290,000 | Potency, µM (series often up to 59.6 µM), actives largely listed as inhibitors; also: nearly all actives have a fitted effect of over 55% in size
Target sequence (A8B2U2 whole entry, looked up): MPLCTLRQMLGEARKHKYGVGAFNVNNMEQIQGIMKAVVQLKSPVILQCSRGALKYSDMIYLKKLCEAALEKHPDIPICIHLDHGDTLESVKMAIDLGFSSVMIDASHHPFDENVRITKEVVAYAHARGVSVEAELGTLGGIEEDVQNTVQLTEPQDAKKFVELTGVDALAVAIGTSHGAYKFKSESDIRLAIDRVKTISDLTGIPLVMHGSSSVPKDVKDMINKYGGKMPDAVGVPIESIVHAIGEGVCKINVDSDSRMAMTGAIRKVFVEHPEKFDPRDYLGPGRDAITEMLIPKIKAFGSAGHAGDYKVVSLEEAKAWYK
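Giardia FBPA (40 nM reagent) was preincubated 10 min at RT with compound (up to 57.5 uM final), then substrate plus GAPDH/TPI/NAD/arsenate coupling system with diaphorase/resazurin was added; resorufin fluorescence (525/598 nm) was read after 20 min.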
FMDV antiviral: blocks foot and mouth disease virus; FMDV antiviral cell-based qHTS; AID 1159524; hit rate 1.2% among 410,000; Potency, µM (titrated, usually from 57.9 µM), most hits filed as inhibitors; calls by dose curve; tested in HEK293T cells; also: read-out not given here; nearly all actives have a fitted effect of over 45% in size
HCMV antiviral: inhibitors of human cytomegalovirus; HFF cells, HCMV-luciferase reporter, 72 h; stronger effect = lower value; activity change, negative = inhibition, % at 57.5 µM; hit rate 4.5% among 410,000; AID 1259415; in the data active = activity change below about -60%; inconclusive = no clear call, values can overlap the other calls; inactive = above about -39%
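Luciferase read-out from HCMV-luciferase-infected HFFs (MOI 1 PFU/cell) 72 h post infection at 37C; compounds added after 16 h cell attachment; activity normalized between buffer-only basal and Salinomycin (10uM) inhibitor controls.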
Lassa entry inh: inhibitors of Lassa virus binding or cell entry | Lassa virus pseudotype entry inhibition, cell reporter | Potency, µM (top dose mostly 37.9 µM), usual class: inhibitors | hit rate 1.2% among 300,000; calls by dose curve; tested in HEK293 cells; also: nearly all actives have a fitted effect of over 50% in size
Of the large screens only hits and unclear results are named; the others gave an inactive call; ! = not active in a repeat. Most compounds without a hit are left out; they make up all but 8.3% or so of the library. Unless noted, calls follow the shape of the dose curve; as a rule, active = well fitted curve in the direction sought with a large enough effect; inconclusive = small, poorly fitted or top-dose-only effect, or another doubt; inactive = no such curve, though single readings can be large; an effect the other way counts as inactive or inconclusive.

O=C(c1ccccc1F)N1CCN(c2ccc([N+](=O)[O-])c(NCc3cccnc3)c2)CC1	Marburg entry inh inconclusive, FMDV antiviral inconclusive, HCMV antiviral inconclusive
CCN(CC)CCNC(=O)c1cc2c(s1)-c1ccccc1SC2	HCV inh 11µM, HCMV antiviral -72 (no result: Marburg entry inh, Lassa entry inh)
COc1c(O)ccc(C2NC(=O)NC(C)=C2C(=O)Nc2ccccc2C)c1[N+](=O)[O-] (centres undefined)	HCMV antiviral -63
O=C1COc2ccccc2N1Cc1c(F)cccc1Cl	HCMV antiviral -63 (no result: Marburg entry inh, Lassa entry inh)
CCCN(CC1CC1)c1cc2c(c3c1ccn3C)C1CCC2C1 (centres undefined)	Marburg entry inh 3.1µM, HCMV antiviral -62 (no result: HCV inh, FBPA Giardia inh, Lassa entry inh)
CCCOC(=O)CSC1=C(C#N)C(c2ccccc2Cl)CC(=O)N1 (centres undefined)	HCV inh 32µM (no result: Marburg entry inh, Lassa entry inh)
Cc1cccc(Cl)c1NC(=O)N1CCN(c2ccnc3cc(Cl)ccc23)CC1	HCV inh inconclusive, FMDV antiviral inconclusive, HCMV antiviral -65.1 (no result: Marburg entry inh, Lassa entry inh)
CCOc1cc(N2CCOCC2)c(OCC)cc1NC(=O)Cc1ccccc1	none
CC1=C(C(=O)OC2CCCCC2)C(c2ccccc2Br)NC(=O)N1 (centres undefined)	FMDV antiviral inconclusive, HCMV antiviral inconclusive (no result: Marburg entry inh, Lassa entry inh)
Cn1ccc2c(N3c4ccccc4CCc4ccccc43)cc3c(c21)C1CCC3C1 (centres undefined)	HCMV antiviral -93 (no result: Marburg entry inh, HCV inh, FBPA Giardia inh)
CCc1cccc(NS(=O)(=O)c2ccc3c(c2)CC(C)N3C(=O)C2CC2)c1 (centres undefined)	HCMV antiviral -79.6 (no result: Marburg entry inh, HCV inh, FBPA Giardia inh)
COc1ccc(-c2nn(-c3ccc(F)cc3F)c3c2cnc2ccc(F)cc23)cc1	none (no result: Marburg entry inh, HCV inh, FBPA Giardia inh)
O=C(CC(c1ccccc1)c1cc(Br)ccc1O)NCCN1CCOCC1 (centres undefined)	Marburg entry inh inconclusive, FBPA Giardia inh inconclusive
COc1ccc(-c2cc3c(c4c2ccn4C)C2CCC3C2)cc1OC (centres undefined)	Marburg entry inh inconclusive, HCMV antiviral -60 (no result: HCV inh, FBPA Giardia inh, Lassa entry inh)
Cn1ccc2c(N3c4ccccc4CCc4ccccc43)cc3c(c21)C1CCC3O1 (centres undefined)	none (no result: Marburg entry inh, HCV inh, FBPA Giardia inh, Lassa entry inh)
CNC(=O)c1cc(C(=O)c2ccc(Cl)cc2)c[nH]1	none
CCN(c1ccccc1)S(=O)(=O)c1ccc(-c2cc(C)no2)s1	FMDV antiviral inconclusive, Lassa entry inh inconclusive (no result: Marburg entry inh, HCV inh, FBPA Giardia inh)
Cc1ccc(NC(=O)c2ccc(=O)[nH]n2)cc1C	Marburg entry inh inconclusive
CN(Cc1ccccc1)Cc1nc2c(c(=O)n(C)c(=O)n2C)n1Cc1ccccc1Cl	Marburg entry inh inconclusive, HCV inh inconclusive, Lassa entry inh inconclusive
CC(/C=N/NC(=O)c1n[nH]c2c1CCC2)=C\c1ccccc1	Marburg entry inh inconclusive, HCV inh inconclusive, HCMV antiviral -88, Lassa entry inh inconclusive
COc1ccc(COC(=O)C2=C(C)NC(=O)NC2c2ccc(F)cc2)cc1 (centres undefined)	Marburg entry inh inconclusive, HCV inh inconclusive, FMDV antiviral 25µM, HCMV antiviral -75, Lassa entry inh inconclusive
CCOC(=O)C1(C(=O)OCC)Cc2ccc(C(C)=O)cc2C1	Lassa entry inh inconclusive (no result: HCV inh, FBPA Giardia inh, FMDV antiviral, HCMV antiviral)
CN(C(=O)c1sc2nc(N3CCOCC3)c3c(c2c1N)CCCC3)c1ccccc1	Marburg entry inh inconclusive, HCV inh 11µM, FMDV antiviral inconclusive, HCMV antiviral inconclusive, Lassa entry inh 3.5µM
CC(NC(=O)CN(C)Cc1nc2ccccc2c(=O)[nH]1)c1ccccc1 (centres undefined)	none
Clc1ccccc1-c1nccc(NCc2ccccc2)n1	none (no result: Marburg entry inh, HCV inh, HCMV antiviral, Lassa entry inh)
Cc1cc(C)c(S(C)(=O)=O)c(S(=O)(=O)c2ccc(Cl)cc2)n1	HCMV antiviral -98
Cc1c(C(c2ccc(O)cc2)c2c(C)n(C)n(-c3ccccc3)c2=O)c(=O)n(-c2ccccc2)n1C	none
Cc1c(NS(=O)(=O)c2ccccc2)c(=O)n(-c2ccccc2)n1C	Marburg entry inh inconclusive
CN(C)c1ncc2nc(-c3ccc(Cl)cc3)c(=O)n(-c3ccccc3)c2n1	none (no result: Marburg entry inh, HCV inh, HCMV antiviral, Lassa entry inh)
CCOC(=O)N1CCN(CC(=O)Nc2c(C(=O)OC)[nH]c3ccc(Cl)cc23)CC1	Marburg entry inh inconclusive, HCV inh inconclusive, FMDV antiviral 32µM, HCMV antiviral inconclusive, Lassa entry inh inconclusive
COc1cc(=O)n2c(c1C(=O)NC(C)c1ccco1)CCN(C(=O)c1ccc(F)cc1Cl)CC2 (centres undefined)	none (no result: Marburg entry inh, HCV inh, FBPA Giardia inh, HCMV antiviral, Lassa entry inh)
COC(=O)CC=C[C@@H](C)[C@@H](C=NOC[C@@H](O)COCc1ccco1)NS(=O)(=O)c1ccc(C)cc1	none (no result: HCV inh, FBPA Giardia inh, FMDV antiviral, HCMV antiviral, Lassa entry inh)
C[C@@H]1CCCCO[C@@H](CN(C)CC2CCCCC2)[C@@H](C)CN([C@H](C)CO)C(=O)c2cc(NS(=O)(=O)c3ccc(Cl)cc3)ccc2O1	HCMV antiviral -102 (no result: Marburg entry inh, HCV inh, FBPA Giardia inh, Lassa entry inh)
CCCn1nc(C(=O)Nc2cc(OCC)c(N3CCOCC3)cc2OCC)c2ccccc2c1=O	FMDV antiviral inconclusive, HCMV antiviral -92 (no result: Marburg entry inh, FBPA Giardia inh, Lassa entry inh)
C=CCc1ccccc1OCCSc1nc(-c2cccs2)nc2cc(=O)[nH]n12	none (no result: Marburg entry inh, HCV inh, FBPA Giardia inh)
Cc1noc(C)c1-c1ccc2ncnc(NCc3ccco3)c2c1	none (no result: Marburg entry inh, HCV inh, FMDV antiviral, HCMV antiviral, Lassa entry inh)
